Where a name gives a salt, the structure may show the parent alone. Among all 1,200 compounds or so, about 50 (4%) showed activity. Only a selection was taken, and actives are over-represented in it overall. Values without a mark were called inactive. Rule as the data show it: all actives reach 1.3 or more but so do some inactives.
What follows are compounds tested on Lgr5 (MarsCy1-Lgr5-EGFP, U2OS) (assay: cell-surface Lgr5 expression (SCi1 fluorescence, background-subtracted) relative to WT DMSO (fold of DMSO control); higher = more Lgr5 at the plasma membrane, active = hit call of the paper). Conditions: U2OS MarsCy1-Lgr5-EGFP stable; treatment time: overnight; 16 µM; library: Johns Hopkins Clinical Compound Library.
In the case of `C=CC[N+]1([C@H]2C[C@H]3[C@@H]4CC[C@H]5C[C@H](O)[C@@H](N6CCOCC6)C[C@]5(C)[C@H]4CC[C@]3(C)[C@H]2OC(C)=O)CCCC1` [Rocuronium bromide (Zemuron)], the “cell-surface Lgr5 expression” value is reported as 1.2.
`CCCCC(C)(O)C/C=C/[C@H]1[C@H](O)CC(=O)[C@@H]1CCCCCCC(=O)OC` (mixture of isomers) [Misoprostol] was tested, and the “cell-surface Lgr5 expression” value was 1.07.
`O=C(Cc1cccs1)N[C@@H]1C(=O)N2C(C(=O)O)=C(/C=C/c3ccc([N+](=O)[O-])cc3[N+](=O)[O-])CS[C@H]12` [Nitrocefin] was tested, and the “cell-surface Lgr5 expression” value was 0.867.
With `CCOC(C)OCC` [Acetal] the “cell-surface Lgr5 expression” value was 1.06.
With `CC(=O)O[C@]1(C(C)=O)CC[C@H]2[C@@H]3C=C(Cl)C4=CC(=O)CC[C@]4(C)[C@H]3CC[C@@]21C` [Chlormadinone acetate] the “cell-surface Lgr5 expression” value was 1.09.
With `CC(=O)O[C@]1(C(C)=O)CC[C@H]2[C@@H]3C=C(C)C4=CC(=O)CC[C@]4(C)[C@H]3CC[C@@]21C` [Megestrol Acetate] the “cell-surface Lgr5 expression” value was 1.29.
With `C=C1C[C@H]2[C@@H]3C=C(C)C4=CC(=O)CC[C@]4(C)[C@H]3CC[C@]2(C)[C@@]1(OC(C)=O)C(C)=O` [Melengestrol acetate] the “cell-surface Lgr5 expression” value was 1.58 (active).
With `CO[C@H]1C=CO[C@@]2(C)Oc3c(C)c(O)c4c(O)c(c(C=O)c(O)c4c3C2=O)NC(=O)C(C)=CC=C[C@H](C)[C@H](O)[C@@H](C)[C@@H](O)[C@@H](C)[C@H](OC(C)=O)[C@@H]1C` [3-formyl Rifamycin] the “cell-surface Lgr5 expression” value was 1.12.
In the case of `O=C([O-])[O-].[Ca+2]` [Calcium carbonate], the “cell-surface Lgr5 expression” value is reported as 0.936.
For `COC(=O)Nc1nc2cc([S+]([O-])c3ccccc3)ccc2[nH]1` (stereo not drawn) [Oxfendazole], the “cell-surface Lgr5 expression” value was 1.18.
For `O=[N+]([O-])c1ccc(O)cc1` [4-Nitrophenol], the “cell-surface Lgr5 expression” value was 1.17.
For `[Na+].[OH-]` [Sodium hydroxide], the “cell-surface Lgr5 expression” value was 0.75.
In the case of `COc1ccc2cc(CCC(C)=O)ccc2c1` [Nabumetone], the “cell-surface Lgr5 expression” value is reported as 1.32 (active).
With `COc1ccc(C(=O)c2ccccc2O)c(O)c1` [Dioxybenzone (2,2'-Dihydroxy-4-methoxybenzophenone)] the “cell-surface Lgr5 expression” value was 0.985.
With `COc1ccc2cc([C@H](C)C(=O)O)ccc2c1` [Naproxen (s-6-methoxy methyl 2-naphthalene acetic acid)] the “cell-surface Lgr5 expression” value was 0.783.
For `COc1ccc2cc([C@H](C)C(=O)O)ccc2c1` [Naproxen sodium], the “cell-surface Lgr5 expression” value was 1.03.
With `O=C([O-])C[NH+](CC(=O)[O-])CC(=O)[O-].O=C([O-])C[NH+](CC(=O)[O-])CC(=O)[O-].O=C([O-])C[NH+](CC(=O)[O-])CC(=O)[O-].[Na+].[Na+].[Na+].[Na+].[Na+].[Na+].[Na+].[O]=[Bi][O]C(=O)C[NH+](CC(=O)[O-])CC(=O)[O-]` [Bismuth Sodium Triglycollamate (Nitrilotriacetic acid)] the “cell-surface Lgr5 expression” value was 1.08.
In the case of `COc1ccc2[nH]c([S+]([O-])Cc3ncc(C)c(OC)c3C)nc2n1` (stereo not drawn) [Tenatoprazole], the “cell-surface Lgr5 expression” value is reported as 1.17.
For `[I-].[Na+]` [Sodium iodide], the “cell-surface Lgr5 expression” value was 1.13.
For `C[C@@H](C1=C(CCN(C)C)Cc2ccccc21)c1ccccn1` [Dimethindene (S, +) maleate], the “cell-surface Lgr5 expression” value was 1.32.
For `CCCCCCCCCCCCN` [Dodecylamine], the “cell-surface Lgr5 expression” value was 0.823.
For `CCCCCCCCCCCC[N+](C)(C)Cc1ccccc1`, the “cell-surface Lgr5 expression” value was 0.391.
In the case of `C[N+](C)(CCOc1ccccc1)Cc1ccccc1.O=C([O-])c1cc2ccccc2cc1O` [Bephenium hydroxy-naphthoate], the “cell-surface Lgr5 expression” value is reported as 1.05.
`Cc1cc(C(C)(C)CC(C)(C)C)ccc1OCCOCC[N+](C)(C)Cc1ccccc1` [Methylbenzethonium chloride] was tested, and the “cell-surface Lgr5 expression” value was 1.67 (active).
`CC(=O)SCC(Cc1ccccc1)C(=O)NCC(=O)OCc1ccccc1` (stereo not drawn) [Racecadotril] was tested, and the “cell-surface Lgr5 expression” value was 1.24.
With `N.O=C(O)CC(O)(CC(=O)O)C(=O)O.[Fe+3]` [Ferric ammonium citrate] the “cell-surface Lgr5 expression” value was 1.06.
In the case of `N=C(N)N` [Guanidine hydrochloride], the “cell-surface Lgr5 expression” value is reported as 0.767.
In the case of `O.O.O.O.O.O.O.O=S(=O)([O-])[O-].[Mg+2]` [Magnesium sulfate], the “cell-surface Lgr5 expression” value is reported as 1.04.
`C=CC1=C(C(=O)O)N2C(=O)[C@@H](NC(=O)/C(=N\O)c3csc(N)n3)[C@H]2SC1` [Cefdinir] was tested, and the “cell-surface Lgr5 expression” value was 1.06.
In the case of `O=C(O[C@@H]1Cc2c(O)cc(O)cc2O[C@@H]1c1ccc(O)c(O)c1)c1cc(O)c(O)c(O)c1` [Epicatechin gallate (-)], the “cell-surface Lgr5 expression” value is reported as 1.14.
With `NCCc1ccc(O)c(O)c1` [Dopamine (3-Hydroxytyramine hydrochloride)] the “cell-surface Lgr5 expression” value was 1.51 (active).
For `N[C@@H](Cc1ccc(O)c(O)c1)C(=O)O` [Levodopa (L-beta-3,4-Dihydroxyphenylananine)], the “cell-surface Lgr5 expression” value was 0.449.
`C[C@](N)(Cc1ccc(O)c(O)c1)C(=O)O` [Methyl-DOPA (alpha-methyl-L-beta-3,4-dihydroxyphenylalanine)] was tested, and the “cell-surface Lgr5 expression” value was 0.929.
`NCCc1ccc(O)c(O)c1` [3-hydroxytyramine (Dopamine)] was tested, and the “cell-surface Lgr5 expression” value was 1.43 (active).
In the case of `CC(=O)N[C@@H](CCC(N)=O)C(=O)O` [Aceglutamide (N-acetyl-L-glutamine)], the “cell-surface Lgr5 expression” value is reported as 1.2.
`CN1CC(O)C2=C/C(=N/NC(N)=O)C(=O)C=C21` (stereo not drawn) [Carbazochrome (Adrenochrome semicarbazone)] was tested, and the “cell-surface Lgr5 expression” value was 1.16.
In the case of `Cc1cc(N)c2ccccc2c1O` [Vitamin K5 hydrochloride], the “cell-surface Lgr5 expression” value is reported as 0.778.
For `O=P([O-])(O)O.[K+]` [Potassium phosphate monobasic], the “cell-surface Lgr5 expression” value was 1.24.
For `C[C@@H]1C[C@H]2[C@@H]3C[C@H](F)C4=CC(=O)C=C[C@]4(C)[C@@]3(F)[C@@H](O)C[C@]2(C)[C@@]1(O)C(=O)CO` [Flumethasone], the “cell-surface Lgr5 expression” value was 1.48 (active).
For `C[C@@H]1C[C@H]2[C@@H]3C[C@H](F)C4=CC(=O)C=C[C@]4(C)[C@@]3(F)[C@@H](O)C[C@]2(C)[C@@]1(O)C(=O)COC(=O)C(C)(C)C` [Flumethasone pivalate], the “cell-surface Lgr5 expression” value was 1.37 (active).
For `[Ca+2].[OH-].[OH-]` [Calcium hydroxide], the “cell-surface Lgr5 expression” value was 1.1.
For `O.O=C([O-])CN(CCN(CC(=O)[O-])CC(=O)[O-])CC(=O)[O-].[Ca+2].[Na+].[Na+]`, the “cell-surface Lgr5 expression” value was 1.
With `O.O=C([O-])CN(CCN(CC(=O)[O-])CC(=O)[O-])CC(=O)[O-].[Ca+2].[Na+].[Na+]` [Edetate calcium disodium (Calcium disodium versenate)] the “cell-surface Lgr5 expression” value was 0.981.
With `Cc1cc2nc3ccc(N(C)C)cc3[s+]c2cc1N` [Tolonium chloride (Toluidine blue O)] the “cell-surface Lgr5 expression” value was 1.15.
With `c1ccc(-c2ccc(C(c3ccccc3)n3ccnc3)cc2)cc1` (stereo not drawn) [Bifonazole] the “cell-surface Lgr5 expression” value was 1.04.
In the case of `[Fe+3].[Fe+3].[O-2].[O-2].[O-2].[O-2].[Zn+2]` [Calamine], the “cell-surface Lgr5 expression” value is reported as 0.886.
`Cc1ncc(CSSCc2cnc(C)c(O)c2CO)c(CO)c1O` [Pyrithioxin] was tested, and the “cell-surface Lgr5 expression” value was 1.16.
For `CN(C)CCOC(C)(c1ccccc1)c1ccc(Cl)cc1` (stereo not drawn) [Chlorphenoxamine hydrochloride], the “cell-surface Lgr5 expression” value was 1.15.
`O=C[C@H](O)[C@@H](O)[C@H](O)[C@H](O)C(=O)[O-].[Na+]` [Sodium glucuronate (D-Glucuronic acid)] was tested, and the “cell-surface Lgr5 expression” value was 1.32 (active).
In the case of `O=C([O-])C(O)C(O)C(=O)[O-].[K+].[Na+]` (stereo not drawn) [Potassium sodium tartrate tetrahydrate], the “cell-surface Lgr5 expression” value is reported as 1.1.
For `O=CC(O)C(O)C(O)C(O)CO` (stereo not drawn) [Glucose (D)], the “cell-surface Lgr5 expression” value was 1.02.
`Cc1ccc2c(Br)cc(Br)c(O)c2n1` [Broquinaldol (5,7-dibromo-8-hydroxy-quinaldine)] was tested, and the “cell-surface Lgr5 expression” value was 1.1.
`Cc1ccc(/C(=C\CN2CCCC2)c2cccc(/C=C/C(=O)O)n2)cc1` [Acrivastine] was tested, and the “cell-surface Lgr5 expression” value was 1.15.
In the case of `N[C@@H](C(=O)N[C@@H]1C(=O)N2C(C(=O)O)=C(Cl)CC[C@H]12)c1ccccc1` [Loracarbef], the “cell-surface Lgr5 expression” value is reported as 0.67.
In the case of `CCCCN(CCCC)CCCOC(=O)c1ccc(N)cc1` [Butacaine], the “cell-surface Lgr5 expression” value is reported as 1.62 (active).
`CCCCOC(=O)c1ccc(N)cc1` [Butamben (n-butyl p aminobenzoate)] was tested, and the “cell-surface Lgr5 expression” value was 1.
With `CCN(CC)CCOC(=O)c1ccc(N)cc1` [Procaine hydrochloride] the “cell-surface Lgr5 expression” value was 0.937.
`Cc1ncc(COP(=O)(O)O)c(C=O)c1O` [Pyridoxal-5-phosphate] was tested, and the “cell-surface Lgr5 expression” value was 0.951.
In the case of `CCCCn1c(=O)c2c(ncn2CC(C)=O)n(CCCC)c1=O` [Denbufylline], the “cell-surface Lgr5 expression” value is reported as 1.44.
`C[C@@H](O[C@H]1OCCN(Cc2n[nH]c(=O)[nH]2)[C@H]1c1ccc(F)cc1)c1cc(C(F)(F)F)cc(C(F)(F)F)c1` [Aprepitant] was tested, and the “cell-surface Lgr5 expression” value was 1.01.
`Cn1c(NCCN(CCO)CCCc2ccc([N+](=O)[O-])cc2)cc(=O)n(C)c1=O` [Nifekalant] was tested, and the “cell-surface Lgr5 expression” value was 0.923.
With `[Cl-].[Cl-].[Cl-].[In+3]` [Indium(III) chloride] the “cell-surface Lgr5 expression” value was 0.736.
With `CCN(CC)CC(=O)Nc1c(C)cccc1C` [Lidocaine] the “cell-surface Lgr5 expression” value was 1.19.
With `CC[N+](CC)(CC)CC(=O)Nc1c(C)cccc1C` [Lidocaine N-ethyl bromide] the “cell-surface Lgr5 expression” value was 1.39 (active).
For `Cc1cccc(C)c1NC(=O)C(C)N` (stereo not drawn) [Tocainide hydrochloride], the “cell-surface Lgr5 expression” value was 1.07.
With `O[C@@H]1[C@H](O)[C@@H](O)C=C[C@H]1O` [Conduritol] the “cell-surface Lgr5 expression” value was 1.03.
With `O=C(O)c1ccccc1I` [2-Iodobenzoic acid] the “cell-surface Lgr5 expression” value was 1.04.
For `O=C(O)c1cc(-c2ccccc2)nc2ccccc12` [Cinchophen (2-phenyl 4-quinoline carboxylic acid)], the “cell-surface Lgr5 expression” value was 1.45 (active).
In the case of `Nc1c2ccccc2nc2ccccc12` [Aminacrine (9-Aminoacridine)], the “cell-surface Lgr5 expression” value is reported as 0.26.
For `O=C(O)c1cc(O)c(O)c(O)c1` [Gallic acid], the “cell-surface Lgr5 expression” value was 0.979.
In the case of `O=C(Nc1ccccc1)c1cc(Cl)ccc1O` [5-Chlorosalicylanilide], the “cell-surface Lgr5 expression” value is reported as 1.12.
For `COC1=C(OC)C(=O)C(CCCCCCCCCCO)=C(C)C1=O` [Idebenone], the “cell-surface Lgr5 expression” value was 1.04.
In the case of `CC1(C)S[C@@H]2[C@H](NC(=O)COc3ccccc3)C(=O)N2[C@H]1C(=O)O.CN(C)[C@@H]1C(O)=C(C(=O)NCN2CCN(CCO)CC2)C(=O)[C@@]2(O)C(O)=C3C(=O)c4c(O)cccc4[C@@](C)(O)[C@H]3C[C@@H]12` [Penimepicycline], the “cell-surface Lgr5 expression” value is reported as 0.846.

From the supplement of paper PMC4683952
